Results published in PubChem BioAssay AID485317 (Broad Institute, 2010).
The campaign covered roughly 290,000 compounds. About 11,000 (3.8%) were called active.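 The calls were made as follows: active = mean replicate inhibition above about 79%, with every replicate also reaching it (limit read from the data); inconclusive = only one of the two criteria met; inactive = mean below limit and not every replicate reaching it.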 Many of the other results were omitted from the sample, so actives are more common in it than they were.

molecular target: FAD-linked sulfhydryl oxidase ALR (Homo sapiens) (UniProt P55789); test: ALR-catalysed DTT oxidation blockers – biochemical, H2O2 detection, HRP-luminol luminescence, single point, primary screen (AID 485317); details: purified ALR, active compounds read high, concentration not given here
Sequence (P55789 whole entry, looked up): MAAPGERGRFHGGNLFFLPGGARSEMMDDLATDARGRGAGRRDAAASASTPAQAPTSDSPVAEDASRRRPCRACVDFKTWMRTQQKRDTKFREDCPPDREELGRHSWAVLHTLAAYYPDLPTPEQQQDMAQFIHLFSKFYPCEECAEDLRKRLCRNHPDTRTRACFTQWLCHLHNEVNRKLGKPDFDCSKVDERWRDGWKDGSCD

SMILES	inhibition
COc1cccc(N2C(=O)NC(=O)/C(=C\c3cn(C)c4ccccc34)C2=O)c1	-2.44% (inactive)
c1ccc(CCN2CCC3(CC2)OCCO3)cc1	0.745% (inactive)
COc1ccc(-c2nc(CS(=O)CC(=O)N3CCC4(CC3)OCCO4)c(C)o2)cc1 (stereo not given)	98.9% (active)
Cc1c(C(=O)O)cccc1-n1c(C)cc(/C=C2\C(=O)NC(=O)N(c3ccc4c(c3)OCO4)C2=O)c1C	12.1% (inactive)
CCC(=O)c1ccc(OCC(=O)N2CCN(CC(=O)Nc3ccc(C)cc3)CC2)cc1	-2.33% (inactive)
COc1ccc(NC(=O)N2CCC3(CC2)OCCO3)c(OC)c1	-26.4% (inactive)
COC(=O)C1=C(c2ccc(C(C)=O)cc2)C[C@@H]2CC[C@H]1N2C(=O)NCCNC(C)=O	4.07% (inactive)
CCN1CCN(c2nc3c(c(=O)[nH]2)CCC3)CC1	2.56% (inactive)
CC(=O)NC(=O)NC(C)Cc1ccccc1 (stereo not given)	99.2% (active)
COC(=O)C1=C(c2c(C)noc2C)C[C@@H]2CC[C@H]1N2C(=O)NCc1ccc2c(c1)OCO2	-6.31% (inactive)
CNCC(O)c1cc(F)c(OCc2ccccc2)c(OCc2ccccc2)c1F (stereo not given)	-16.5% (inactive)
Cc1ccnc(-n2c(C)cc(/C=C3\C(=O)NC(=S)N(C)C3=O)c2C)c1	97.1% (active)
O=[N+]([O-])c1cnc2ccc3ccccc3c2c1	-42.1% (inactive)
CN1CCc2cc3c(cc2[C@H]1[C@@H]1OC(=O)c2c1ccc1c2OCO1)OCO3	-8.76% (inactive)
Cc1ccc(-n2c(C)cc(/C=C3\C(=O)NC(=O)N(C)C3=O)c2C)cc1C	-26% (inactive)
Fc1ccc(N2CCN(Cc3ccc4c(c3)OCO4)CC2)cc1	76.3% (active)
Cc1cc(/C=C2/C(=O)NC(=O)N(Cc3ccco3)C2=O)c(C)n1-c1ccc(C(=O)O)cc1	97.6% (active)
NCCc1c[nH]c2ccc(O)cc12	95.8% (active)
C/C(=N/O)c1ccc2ccc3ccccc3c2c1	99.1% (active)
C[C@]12CCC3C(CC[C@H]4C[C@@H](O)CC[C@]34C)C1C[C@@H](O)[C@H]2O (stereo not given in full)	2.15% (inactive)

SMILES	inhibition
CC(=O)c1ccc(OC(NC(=O)Cc2ccccc2)C(Cl)(Cl)Cl)cc1 (stereo not given)	5.09% (inactive)
COC(=O)C1=C(c2ccccc2)C[C@@H]2CC[C@H]1N2C(=O)N1CCCCC1	-3.97% (inactive)
COC(=O)C1=C(c2cc3ccccc3s2)C[C@@H]2CC[C@H]1N2C(=O)NC(C)C	16.9% (inactive)
COC(=O)C1=C(c2cccc(OCc3ccccc3)c2)C[C@@H]2CC[C@H]1N2C(=O)NNCc1ccccc1	-3.1% (inactive)
Cc1ccc(-c2cc(C(=O)N3CCC4(CC3)OCCO4)no2)cc1	7.33% (inactive)
O=C1NC(=O)N(Cc2ccco2)C(=O)/C1=C\c1ccc(-c2ccc(F)cc2)o1	13.9% (inactive)
COC(=O)C1=C(c2cccc(OCc3ccccc3)c2)C[C@@H]2CC[C@H]1N2C(=O)NCc1ccc(Br)cc1	-3.06% (inactive)
C[C@]12CC[C@H](O)CC1=C([N+](=O)[O-])CC1C2CC[C@@]2(C)C1CC[C@@H]2O (stereo not given in full)	1.78% (inactive)
CC(Cc1ccccc1)NCCC(c1ccccc1)c1ccccc1 (stereo not given)	-11.9% (inactive)
COC(=O)C1=C(c2ccc(F)cc2OCc2ccccc2)C[C@@H]2CC[C@H]1N2C(=O)NCc1ccc2[nH]ccc2c1	5.75% (inactive)
O=C(Cc1ccccc1[N+](=O)[O-])N1CCN(Cc2ccc3c(c2)OCO3)CC1	-25.4% (inactive)
O=c1[nH]c(O)c(C=Nc2cc(F)cc(F)c2)c(=O)[nH]1	-1.04% (inactive)
COC(=O)C1=C(c2cc3ccccc3o2)C[C@@H]2CC[C@H]1N2C(=O)NC1CCCCC1	0.528% (inactive)
COC(=O)C1=C(c2ccc(Cl)c(C(F)(F)F)c2)C[C@@H]2CC[C@H]1N2C(=O)NC(C)C	0.07% (inactive)
COC(=O)C1=C(c2ccc(Cl)c(C(F)(F)F)c2)C[C@@H]2CC[C@H]1N2C(=O)NC1CC1	-18.1% (inactive)
COc1ccc(CN2C(=O)NC(=O)/C(=C\c3ccc(OC)c(OC)c3OC)C2=O)cc1	20% (inactive)
O=c1c2ccccc2nc(/C=C/c2ccco2)n1-c1ccccc1O	47.2% (inactive)
c1cncc(CNCCc2c[nH]c3ccccc23)c1	10% (inactive)
COC(=O)C1=C(c2ccc(F)cc2OCc2ccccc2)C[C@@H]2CC[C@H]1N2C(=O)NCc1ccc(C(C)(C)C)cc1	-8.86% (inactive)
CN(C)c1nc(N(C)C)nc(N(C#N)CCCl)n1	96.2% (active)

SMILES	inhibition
C=CC12CN(C)[C@@H]3C4CO[C@H](C[C@H]41)[C@]1(C(=O)Nc4ccccc41)[C@@H]32 (stereo not given in full)	-7.63% (inactive)
COC(=O)C1=C(c2ccc(F)cc2F)C[C@@H]2CC[C@H]1N2C(=O)NC1CC1	-1.47% (inactive)
Cc1cc(C=C2C(=O)NC(=O)NC2=O)c(C)n1-c1ccncc1	20.8% (inactive)
C[C@]12CCC3C(CC[C@H]4C[C@@H](O)CC[C@]34C)C1CC[C@@H]2O (stereo not given in full)	-1.96% (inactive)
COc1ccc2c(c1)[C@]13CCCCC1C(C2)N(C)CC3 (stereo not given in full)	-0.421% (inactive)
O=C(O)CCn1cc(C=C2C(=O)NC(=S)NC2=O)c(-c2cccc(Br)c2)n1	99.4% (active)
CN1CCN(/N=C/c2c[nH]c3ccccc23)CC1	79.3% (active)
COc1ccc(N2C(=O)/C(=C/c3ccco3)C(=O)NC2=S)cc1	97.9% (active)
COC(=O)C1=C(c2ccc(F)cc2OCc2ccccc2)C[C@@H]2CC[C@H]1N2C(=O)NCc1ccc(OC)c(OC)c1	-0.52% (inactive)
COC(=O)C1=C(c2ccc(F)cc2OCc2ccccc2)C[C@@H]2CC[C@H]1N2C(=O)NCc1ccc(Cl)cc1	0.0344% (inactive)
O=C(CCC(=O)N1C[C@H]2C[C@@H](C1)c1cccc(=O)n1C2)NCc1ccccc1C(F)(F)F	-3.58% (inactive)
Cc1ccccc1NC(=O)COC(=O)c1cc(C)n(C2CC2)c1C	5.99% (inactive)
COC(=O)C1=C(c2ccc(-c3ccccc3)c(F)c2)C[C@@H]2CC[C@H]1N2C(=O)NCc1ccc(F)cc1	-0.106% (inactive)
COC(=O)C1=C(c2ccccc2OCc2ccccc2)C[C@@H]2CC[C@H]1N2C(=O)NCc1ccc(OC)cc1	-2.59% (inactive)
COC(=O)C1=C(c2ccc3ccccc3c2)C[C@@H]2CC[C@H]1N2C(=O)NCCO	-28.8% (inactive)
C/C(CCc1c[nH]c2ccccc12)=N\O	98.1% (active)
Cc1cccc2c(CCN)c[nH]c12	-8.02% (inactive)
Oc1cc2c(cc1CN1CCN(c3ccccc3)CC1)OCO2	60.4% (inactive)
COc1ccc(CNCCc2c[nH]c3ccccc23)cc1OC	4.28% (inactive)
COC(=O)C1=C(c2cc3ccccc3s2)C[C@@H]2CC[C@H]1N2C(=O)NCc1cccc2ccccc12	-1.91% (inactive)
